# Reference: PubChem BioAssay AID1347426 (Functional Genomics Laboratory (NCATS/FGL), 2020)
# Hit rate of the full screen: of about 31,000 sequences, about 1,400 (4.5%) were called active. Shown is part of a subset that was picked to be rich in actives. Unmarked numbers belong to inactive results.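 The calls were made as follows: active = median seed-adjusted z-score above 1 or below -1; inactive = the rest.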
# Assay: Novel Modifiers of Survival Motor Neuron (SMN) Protein: Gene Identification via Genome-wide siRNA Screen;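 also: luminescence tracks full-length SMN protein made from the SMN2 reporter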
# Details: HEK293T SMN2-luciferase reporter, siRNA knockdown, 72 h; actives lie on both sides
# Procedure, shortened: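 HEK293T cells stably expressing an SMN2 splicing/cDNA-luciferase reporter were reverse-transfected with a druggable-genome siRNA library and read by luminescence at 72 hours; hits defined by MAD score above 1.0 or below -1.0.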
row,Sequence,median seed-adjusted z-score
1,GGACCACGUCAAGACUUGUTT against TRAF2,-0.00463
2,GGACCAGAACCACAAGCAATT against GHSR,0.18
3,CAGAGACCCUUGAUAAACUTT against PIK3AP1,0.0678
4,GAGACAAAUUUGGGCCUUATT against HSF4,0.926
5,GAAAGAGCCUGUUACCUAUTT against ACTR1A,1.28 (active)
6,GCUCCAUCCUUAUUCAACATT against ZIK1,-0.0627
7,GGAUAGAUGUUUCUAUCAATT against SUZ12,-1.65 (active)
8,CAUCCAACGACAAUCUAUATT against ATP1A2,0.248
9,GCGGAGCAUUUGCAACAAATT against NR6A1,-0.287
10,ACAACUUCGUUUUCGGUCATT against TUBB2C,0
11,GGCUCUUACAAGUCCUUAUTT against CHRM2,0.053
12,GACAAUCGACCGAAAGCAATT against PPP4C,1.15 (active)
13,UCGAGCAACUUAUUCCAUATT against MED30,-2.06 (active)
14,CCCAUUCCCUGUGCUCCAATT against CARD10,-0.929
15,CAAGAUCAAGAGUUCCUGATT against CYP2B6,0.454
16,GAUGACUUUUGAUAGUGAATT against ODC1,-1.64 (active)
17,GCAAGAUAGCUCAACCCAATT against ADAMTS12,-0.0721
18,GAAGCGCAGUCACCUGAAATT against PROC,-0.228
19,AGAUGUACCUGUUCGUGUATT against DNASE1L2,-0.228
20,GAACUCCAGAGAUCAAUAATT against IL7R,0
21,GAUUGAUAGAGACAAUUCATT against RNGTT,-1.55 (active)
22,CAUCACCGCUGGGUCCAAATT against FABP1,-0.302
23,GGAUCUAAUCUUAGAUGUATT against POLR2H,-2.74 (active)
24,AGAAGGUGACUCAAAGAAUTT against WFDC1,0.152
25,GGAUGGGCAUGUUGAGAGATT against NUDT9,0.277
26,CCACAUGACUUAUUAUGCATT against DCN,0.326
27,GAUGGAUUCUUGUUCCGUUTT against KCTD16,0.00219
28,UAAUCAAGCUGAAAACAGATT against TRYX3,2.3 (active)
29,GGAUAGAGGUUUCCAGUUUTT against CNBP,-1.14 (active)
30,GGACUUUGACAAGAACAGUTT against CYP1A2,0
